Measured values taken from PubChem BioAssay AID1159580 (chemical genetic matrix, 2015).
Where “and” joins values, the source holds several entries; their conditions need not be identical. Equal values may be shown once. Out of some 5,500 compounds screened, about 2,000 (36%) were called active. Not shown: some 18% with an inconclusive outcome. Rule as the data show it: active = normalized growth mostly below about 0.91 (no sharp cut-off); inconclusive = no clear call, values can overlap the other calls; inactive = mostly above about 0.92. The list shows a part of the results.

Assay: chemical genetic growth profiling, strain panel (AID 1159580);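 also: tested at 20 µM; growth read once vehicle control cultures reached saturation at 30 °C; 1 = growth at the plate median or of vehicle wells; lower values mean less growth of the strain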
Conditions: S. cerevisiae deletion strains, growth OD

Measured: normalized growth

C=CCc1ccc2c(c1)OCO2
active: locus YAL013W, strain DEP1, active compounds read low 0.863
inactive: locus YAL021C, strain ccr4, active compounds read low 1.02 | locus YAL026C, strain drs2, active compounds read low 1.04 | locus YAL030W, strain snc1, active compounds read low 1.01 | locus YBL061C, strain skt5, active compounds read low 1.02 | locus YBR009C, strain hhf1, active compounds read low 1.05 | locus YBR021W, strain FUR4, active compounds read low 1.03 | locus YBR023C, strain chs3, active compounds read low 1.03 | locus YBR171W, strain sec66, active compounds read low 1.02 | locus YBR229C, strain ROT2, active compounds read low 1.02 | locus YBR231C, strain swc5, active compounds read low 1.01 | locus YBR279W, strain paf1, active compounds read low 1.03 | locus YCL011C, strain gbp2, active compounds read low 1.03 | locus YCL016C, strain dcc1, active compounds read low 1.05 | locus YCL029C, strain bik1, active compounds read low 0.99 | locus YCL061C, strain MRC1, active compounds read low 1.06 | locus YCL069W, strain vba3, active compounds read low 1.01 | locus YCR088W, strain abp1, active compounds read low 1.02 | locus YDL005C, strain med2, active compounds read low 1.02 | locus YDL035C, strain GPR1, active compounds read low 1.03 | locus YDL040C, strain nat1, active compounds read low 1.01 | locus YDL074C, strain BRE1, active compounds read low 1.02 | locus YDL101C, strain DUN1, active compounds read low 0.999 | locus YDL185W, strain tfp1, active compounds read low 1.01 | locus YDL192W, strain arf1, active compounds read low 0.99 | locus YDR001C, strain nth1, active compounds read low 1.02 | locus YDR069C, strain doa4, active compounds read low 1.03 | locus YDR101C, strain arx1, active compounds read low 0.985 | locus YDR137W, strain rgp1, active compounds read low 1.05 | locus YDR159W, strain sac3, active compounds read low 0.976 | locus YDR162C, strain NBP2, active compounds read low 1.01 | locus YDR195W, strain ref2 0.982 | locus YDR297W, strain sur2, active compounds read low 1.01 | locus YDR318W, strain mcm21, active compounds read low 0.996 | locus YDR334W, strain swr1, active compounds read low 1.03 | locus YDR335W, strain msn5, active compounds read low 1.02 | locus YDR388W, active compounds read low 0.987 | locus YDR392W, strain spt3, active compounds read low 0.965 | locus YDR502C, strain sam2, active compounds read low 0.992 | locus YEL003W, strain gim4, active compounds read low 1.02 | locus YEL037C, strain rad23, active compounds read low 1.02 | locus YEL061C, strain CIN8 (second series), active compounds read low 1.02 | locus YEL061C, strain CIN8, active compounds read low 1 | locus YER015W, strain faa2, active compounds read low 1.01 | locus YER016W, strain bim1, active compounds read low 1 | locus YER110C, active compounds read low 0.982 | locus YER111C, strain swi4, active compounds read low 1.02 | locus YER155C, strain BEM2 (second series), active compounds read low 0.956 | locus YER155C, strain BEM2, active compounds read low 0.999 | locus YER167W, strain BCK2, active compounds read low 1.02 | locus YFR010W, strain ubp6, active compounds read low 1.05 | locus YGL078C, strain dbp3, active compounds read low 0.993 | locus YGL086W, strain mad1, active compounds read low 0.988 | locus YGL167C, strain pmr1, active compounds read low 1.02 | locus YGL173C, strain kem1, active compounds read low 1.02 | locus YGL227W, strain vid30, active compounds read low 1.01 | locus YGL240W, strain doc1, active compounds read low 0.972 | locus YGL248W, strain PDE1, active compounds read low 1.01 | locus YGL253W, strain hxk2, active compounds read low 1.04 | locus YGR135W, strain pre9, active compounds read low 1.01 | locus YGR229C, strain SMI1, active compounds read low 1.03 | locus YGR252W, strain gcn5, active compounds read low 1.06 | locus YHR013C, strain ard1, active compounds read low 1.06 | locus YHR027C, strain rpn1, active compounds read low 1.02 | locus YHR030C, strain SLT2, active compounds read low 1 and 0.954 | locus YHR079C, strain IRE1 (second series), active compounds read low 0.989 | locus YHR079C, strain IRE1, active compounds read low 0.965 | locus YHR094C, strain hxt1, active compounds read low 0.981 | locus YHR129C, strain ARP1, active compounds read low 1 | locus YHR142W, strain chs7, active compounds read low 1.07 | locus YHR200W, strain rpn10, active compounds read low 0.99 | locus YIL066C, strain RNR3, active compounds read low 1.02 | locus YIL073C, strain SPO22, active compounds read low 1.01 | locus YIL125W, strain kgd1, active compounds read low 0.988 | locus YIR030C, strain dcg1, active compounds read low 0.988 | locus YJL092W, strain hpr5, active compounds read low 1.03 | locus YJL095W, strain BCK1 (second series), active compounds read low 1.03 | locus YJL095W, strain BCK1, active compounds read low 1.01 | locus YJL115W, strain asf1, active compounds read low 1.02 | locus YJL129C, strain trk1, active compounds read low 1.01 | locus YJL134W, strain LCB3, active compounds read low 1 | locus YJL154C, strain vps35, active compounds read low 1.01 | locus YJL164C, strain tpk1, active compounds read low 1.04 | locus YJL166W, strain qcr8, active compounds read low 1.04 | locus YJL168C, strain set2, active compounds read low 0.987 | locus YJL187C, strain SWE1 (second series), active compounds read low 1.01 | locus YJL187C, strain SWE1, active compounds read low 1.03
